{
  "source": "ChEMBL document CHEMBL3988442",
  "about": "“University of Dundee, Small-Polar-MMV Screening Library” (2021)",
  "data": [
    {"target": "AMP-activated protein kinase, AMPK (Homo sapiens) (UniProt P54646+O43741+P54619+Q9UGJ0+Q9Y478+Q13131+Q9UGI9)", "test": "AMP-dependent Kinase enzyme assay. An in vitro enzyme assay that detects ADP turnover that is directly proportional to AMPK activity. This uses naive AMPK that is activated during the assay with MK-8722", "assay_type": "functional", "set-up": "scale not given: direction of the effect not stated beside the values", "details": "30 µM", "units": {"Percent Effect": "%"}, "values": [
      {"compound": "Cc1cccc(COc2ccc(C(C)NC(=O)CNC(N)=O)cc2)c1", "note": "(stereo unspecified)", "Percent Effect": 1.42},
      {"compound": "CCOc1ccc(Cl)cc1CCNC(=O)Cn1nc(C)ccc1=O", "Percent Effect": 5.21},
      {"compound": "COc1ccc(C(C)NCCC(N)=O)cc1F", "note": "(stereo unspecified)", "Percent Effect": -6.1},
      {"compound": "CCN(C(=O)CN1CCCC1c1c(C)nn(C)c1OC)C1CC1", "note": "(stereo unspecified)", "Percent Effect": 3.98},
      {"compound": "CC(C)c1noc(C(C)N2CCC(c3nc4ccccc4o3)CC2)n1", "note": "(stereo unspecified)", "Percent Effect": 0.506},
      {"compound": "COc1cc(N(C)CCCn2nc(C)cc2C)ncn1", "Percent Effect": 13.8},
      {"compound": "COCCN(Cc1nccs1)c1nc2c(s1)c(C)nn2C", "Percent Effect": -10},
      {"compound": "CCC(C)C(=O)N(Cc1ccccn1)C1CC1", "note": "(stereo unspecified)", "Percent Effect": 2.05},
      {"compound": "COCC(=O)N1CCN(C(C)c2ncc(-c3ccccc3)o2)CC1", "note": "(stereo unspecified)", "Percent Effect": 2.58},
      {"compound": "CN1CCN(c2cccc(NC(=O)NCc3csc(N(C)C)n3)c2)C1=O", "Percent Effect": -16.7},
      {"compound": "Cc1ncsc1C(=O)OCCN1CCCc2ccccc21", "Percent Effect": 8.19},
      {"compound": "COCc1nc2cc3c(cc2c(=O)o1)OCCCO3", "Percent Effect": -7.41},
      {"compound": "COCc1nn(Cc2ccc(Cl)s2)c(=O)o1", "Percent Effect": 6.29},
      {"compound": "CCc1ncc(CN2CCOC(Cc3cccc(F)c3)C2)cn1", "note": "(stereo unspecified)", "Percent Effect": 6.71},
      {"compound": "CCc1ccc2nc(C)cc(C(=O)NC3CCC(=O)N(C)C3)c2c1", "note": "(stereo unspecified)", "Percent Effect": -7.18},
      {"compound": "COc1ccc(N2CCN(Cc3noc(CC(C)C)n3)C(C)C2=O)cc1", "note": "(stereo unspecified)", "Percent Effect": 0.845},
      {"compound": "O=C(O)[C@@H]1CN(CCOCCO)C[C@H]1c1ccccc1", "Percent Effect": 1.29},
      {"compound": "Cc1ccc(-c2cc(C(=O)NCC3CCOC3)n[nH]2)s1", "note": "(stereo unspecified)", "Percent Effect": -4.75},
      {"compound": "Cn1nccc1CN1CCOC(c2ccc(-c3cncnc3)cn2)C1", "note": "(stereo unspecified)", "Percent Effect": 9.64},
      {"compound": "Cc1cc(NC(=O)N2CCN(c3cccs3)CC2)ccc1C(N)=O", "Percent Effect": 6.86},
      {"compound": "O=C(C1COCCO1)N1CCN(CC(F)(F)F)c2ccccc21", "note": "(stereo unspecified)", "Percent Effect": 12.8}
    ]}
  ]
}
